Assay results from PubChem BioAssay.
Activity calls are given as the source filed them.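 How the source made its calls, unless noted: active means NADPH fluorescence slope more negative than the mean of all samples by about 3 SD, 99.7% confidence; inactive means the rest.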

Key:
[1] = inhibitors of TNFa-induced NFkB p65 translocation, primary screen, imaging, HUVEC, MLSMR starter and 10KST1 sets (AID 438;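 active means inhibition above 20% together with a positive visual image hit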;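 further: compound added about 3h40 before a 20 min TNFalpha stimulation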;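 on inhibition: signal is the nuclear over cytoplasmic p65 intensity ratio per well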); conditions: HUVEC TNFa-induced p65 nuclear translocation; cell count: measured here: nuclei count (cytotoxicity indicator), at 2.08 µM; inhibition: at 2 µM, stronger effect = higher value, 0% TNFa-plus-vehicle, 100% no-TNFa wells
[2] = inhibitors of mutant huntingtin aggregation, primary screen, imaging, exon1htt(103Q)mCFP cells, high-content imaging (AID 483;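 active means visual image review flags a hit and inhibition of aggregation exceeds 20%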;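 further: compound exposure lasted 3 days before fixation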;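 on nuclei count: percent of the per-plate median nuclei count of sample wells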); conditions: exon1htt(103Q)mCFP cell line, aggregate imaging, at 2 µM; inhibition of aggregation: stronger effect = higher value; nuclei count: measured here: cell count, toxicity
[3] = inhibitors of E-selectin induction by TNFa, primary screen, imaging, HUVEC, immunofluorescence, MLSMR starter and 10KST1 sets (AID 487;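 active means visually confirmed hit in the image check and inhibition above 20%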;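 on inhibition: signal is fraction of cell area covered by stained E-selectin grains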;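 on nuclei count: 100% = median nuclei count of all wells on the same plate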); conditions: HUVEC TNFalpha-induced E-selectin immunofluorescence imaging, at 2 µM; inhibition: stronger effect = higher value; nuclei count: measured here: cell number, toxicity
[4] = target: Voltage-gated potassium channel subunit beta-2 (Rattus norvegicus) (UniProt P62483); assay: KvBeta enzyme negative modulators, primary screen, biochemical, NADPH fluorescence (AID 622;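 active means fluorescence slope higher than the sample average by over 3 SD, cut at about -0.22 in these data, passing the limit was not always enough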;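 further: slope of raw intensity against log time taken from 70 to 1610 s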); conditions: recombinant KvBeta, 4-cyanobenzaldehyde reduction, at 10 µM, stronger effect = higher value
Chain of Voltage-gated potassium channel subunit beta-2 (Rattus norvegicus) (P62483 whole entry, looked up): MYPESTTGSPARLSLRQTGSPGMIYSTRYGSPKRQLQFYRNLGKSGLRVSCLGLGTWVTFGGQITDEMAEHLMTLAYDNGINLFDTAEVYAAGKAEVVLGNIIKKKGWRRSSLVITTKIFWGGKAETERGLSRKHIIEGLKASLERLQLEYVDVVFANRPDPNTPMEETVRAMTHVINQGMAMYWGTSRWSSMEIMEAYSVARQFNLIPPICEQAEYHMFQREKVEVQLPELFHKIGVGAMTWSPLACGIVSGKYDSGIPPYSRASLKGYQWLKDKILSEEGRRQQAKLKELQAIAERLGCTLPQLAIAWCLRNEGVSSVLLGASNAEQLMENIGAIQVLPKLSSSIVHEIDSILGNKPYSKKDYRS

[5] = target: Voltage-gated potassium channel subunit beta-2 (Rattus norvegicus) (UniProt P62483); assay: KvBeta positive modulators, primary screen, biochemical, NADPH fluorescence (AID 623); conditions: Recombinant KvBeta, NADPH fluorescence decrease slope, 10 min; at 10 µM; stronger effect = lower value;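 further: fluorescence intensity change per second fitted from 20 to 320 s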
[6] = target: Alpha-2C adrenergic receptor (Homo sapiens) (UniProt P18825); assay: modulators of alpha2C/GIRK thallium flux, primary screen, cell-based, HEK293 alpha2C/GIRK1/2 (AID 624;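 active means fluorescence slope after compound addition differing from the mean of all screened samples at 99.7% confidence, in either direction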;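 further: slope of fluorescence ratio to pre-addition baseline per second over 15 to 24 s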); conditions: thallium flux BTC fluorescence, at 10 µM, actives lie on both sides
Chain of Alpha-2C adrenergic receptor (Homo sapiens) (P18825 whole entry, looked up): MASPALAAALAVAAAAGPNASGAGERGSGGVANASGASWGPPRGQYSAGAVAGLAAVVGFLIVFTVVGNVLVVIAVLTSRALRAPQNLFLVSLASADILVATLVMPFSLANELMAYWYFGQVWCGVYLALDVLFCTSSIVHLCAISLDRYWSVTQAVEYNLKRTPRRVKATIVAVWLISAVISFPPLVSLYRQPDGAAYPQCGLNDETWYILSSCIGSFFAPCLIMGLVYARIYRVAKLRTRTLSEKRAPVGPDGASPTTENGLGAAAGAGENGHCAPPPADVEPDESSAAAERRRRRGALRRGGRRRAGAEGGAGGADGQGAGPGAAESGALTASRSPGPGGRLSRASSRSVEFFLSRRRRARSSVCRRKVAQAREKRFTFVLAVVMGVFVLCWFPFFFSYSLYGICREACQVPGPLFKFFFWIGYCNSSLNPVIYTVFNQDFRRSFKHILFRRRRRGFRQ

[7] = inhibitors of Sendai virus-induced IRF3 signaling, primary screen, TLR/RLR signaling modifier project, cell-based, Sendai virus stimulus, luciferase, 10K MLSCN set (AID 602276;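 active means inhibition at or above 50% at 10 µM; inactive means inhibition below 50%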;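 further: firefly luciferase from ISG56 promoter only with Renilla not read in this screen; 0% = Sendai virus plus DMSO and 100% = medium plus DMSO without virus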); conditions: HEK293 RL24 IRF3 luciferase reporter, at 10 µM, stronger effect = higher value
[8] = inhibitors of poly I:C-induced TLR3 signaling, primary screen, cell-based, poly I:C stimulus, luciferase, 10K MLSCN set (AID 602277;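 active means inhibition of the reporter signal at or above 50%; inactive means inhibition below 50%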); conditions: HEK293-TLR3 RL24 IRF3 luciferase reporter, at 10 µM, stronger effect = higher value

COC(=O)c1nc(N)sc1-c1ccccc1
cell count [1]: 592
inhibition [1]: 7.2% (inactive)
inhibition of aggregation [2]: 9.3% (inactive)
nuclei count [2]: 99.9%
inhibition [3]: 4.8% (inactive)
nuclei count [3]: 101%
fluorescence slope [4]: -0.352 (inactive)
NADPH fluorescence slope [5]: 2.3e-05 (inactive)
slope [6]: 0.00535 (inactive)
inhibition [7]: 11.7% (inactive)
inhibition [8]: 37.7% (inactive)

O=C(c1ccco1)N1CCN(S(=O)(=O)c2ccc(C3CCCCC3)cc2)CC1
cell count [1]: 400
inhibition [1]: 7.2% (inactive)
inhibition of aggregation [2]: -1.8% (inactive)
nuclei count [2]: 102%
inhibition [3]: -44.9% (inactive)
nuclei count [3]: 109%
fluorescence slope [4]: -0.501 (inactive)
NADPH fluorescence slope [5]: -3.8e-05 (inactive)
slope [6]: 0.00443 (inactive)
inhibition [7]: -0.0986% (inactive)
inhibition [8]: -28.6% (inactive)

Cc1ccc2c(c1)-c1c(cnn1CC(=O)Nc1ccccc1N1CCN(C)CC1)CO2
cell count [1]: 521
inhibition [1]: -10.8% (inactive)
inhibition of aggregation [2]: -22% (inactive)
nuclei count [2]: 66.8%
inhibition [3]: -3.4% (inactive)
nuclei count [3]: 108%
fluorescence slope [4]: -0.507 (inactive)
NADPH fluorescence slope [5]: -9e-06 (inactive)
slope [6]: 0.00599 (inactive)
inhibition [7]: 3.02% (inactive)
inhibition [8]: 7.29% (inactive)

CO/C([O-])=N/c1c[n+](-c2ccc(C)cc2)no1
cell count [1]: 711
inhibition [1]: -18.1% (inactive)
inhibition of aggregation [2]: -9.2% (inactive)
nuclei count [2]: 104%
inhibition [3]: -3.6% (inactive)
nuclei count [3]: 113%
fluorescence slope [4]: -0.471 (inactive)
NADPH fluorescence slope [5]: -4.7e-05 (inactive)
slope [6]: 0.00685 (inactive)
inhibition [7]: -8.44% (inactive)
inhibition [8]: -40% (inactive)

O=C(CCNS(=O)(=O)c1ccc(Br)s1)N1CCCCC1
cell count [1]: 380
inhibition [1]: 0.3% (inactive)
inhibition of aggregation [2]: -2% (inactive)
nuclei count [2]: 99.9%
inhibition [3]: -86.3% (inactive)
nuclei count [3]: 106%
fluorescence slope [4]: -0.494 (inactive)
NADPH fluorescence slope [5]: -3.4e-05 (inactive)
slope [6]: 0.00623 (inactive)
inhibition [7]: -0.525% (inactive)
inhibition [8]: 7.37% (inactive)

CCN(CC(=O)NCc1cccs1)C(=O)c1cc(S(=O)(=O)N2CCOCC2)ccc1C
cell count [1]: 591
inhibition [1]: -9.6% (inactive)
inhibition of aggregation [2]: -22.2% (inactive)
nuclei count [2]: 107%
inhibition [3]: -82.2% (inactive)
nuclei count [3]: 136%
fluorescence slope [4]: -0.466 (inactive)
NADPH fluorescence slope [5]: -3.7e-05 (inactive)
slope [6]: 0.00388 (inactive)
inhibition [7]: 1.74% (inactive)
inhibition [8]: 27.8% (inactive)

Cc1cccc2c1N(CC(=O)OC(C)C)C(=O)C2=O
cell count [1]: 854
inhibition [1]: 0% (inactive)
inhibition of aggregation [2]: -1.4% (inactive)
nuclei count [2]: 105%
inhibition [3]: -67.4% (inactive)
nuclei count [3]: 121%
fluorescence slope [4]: -0.612 (inactive)
NADPH fluorescence slope [5]: -6.4e-06 (inactive)
slope [6]: 0.00621 (inactive)
inhibition [7]: -2.09% (inactive)
inhibition [8]: 29% (inactive)

COc1cccc(NC(=O)C2CCN(c3ncccn3)CC2)c1
cell count [1]: 746
inhibition [1]: -18.4% (inactive)
inhibition of aggregation [2]: -8.1% (inactive)
nuclei count [2]: 94.4%
inhibition [3]: -62.3% (inactive)
nuclei count [3]: 129%
fluorescence slope [4]: -0.437 (inactive)
NADPH fluorescence slope [5]: -1.9e-05 (inactive)
slope [6]: 0.00449 (inactive)
inhibition [7]: 0.711% (inactive)
inhibition [8]: -6.34% (inactive)

O=C1CN(C(=O)COC(=O)C23CC4CC(CC(O)(C4)C2)C3)c2ccccc2N1
cell count [1]: 649
inhibition [1]: 1.4% (inactive)
inhibition of aggregation [2]: 8% (inactive)
nuclei count [2]: 106%
inhibition [3]: -44.5% (inactive)
nuclei count [3]: 102%
fluorescence slope [4]: -0.597 (inactive)
NADPH fluorescence slope [5]: -3.1e-05 (inactive)
slope [6]: 0.00543 (inactive)
inhibition [7]: 8.83% (inactive)
inhibition [8]: 27.8% (inactive)

Cc1ccc(S(=O)(=O)N2CCN(C(=O)CSC3CCCC3)CC2)c(C)c1
cell count [1]: 318
inhibition [1]: 3.7% (inactive)
inhibition of aggregation [2]: -0.7% (inactive)
nuclei count [2]: 93.6%
inhibition [3]: -425% (inactive)
nuclei count [3]: 110%
fluorescence slope [4]: -0.482 (inactive)
NADPH fluorescence slope [5]: 4.3e-06 (inactive)
slope [6]: 0.00451 (inactive)
inhibition [7]: 17.2% (inactive)
inhibition [8]: 14.9% (inactive)

CON(C)c1nc(Oc2ccc(=O)[nH]n2)nc(N(C)C)n1
cell count [1]: 678
inhibition [1]: -6.2% (inactive)
inhibition of aggregation [2]: -9.5% (inactive)
nuclei count [2]: 85.9%
inhibition [3]: -48.5% (inactive)
nuclei count [3]: 101%
fluorescence slope [4]: -0.351 (inactive)
NADPH fluorescence slope [5]: 1.4e-05 (inactive)
slope [6]: 0.00477 (inactive)
inhibition [7]: 16.3% (inactive)
inhibition [8]: 19.3% (inactive)

COc1ccc(S(=O)(=O)Nc2cccc(C)n2)c2ccccc12
cell count [1]: 713
inhibition [1]: 6.1% (inactive)
inhibition of aggregation [2]: -1.6% (inactive)
nuclei count [2]: 76.3%
inhibition [3]: 41.3% (inactive)
nuclei count [3]: 92.3%
fluorescence slope [4]: -0.528 (inactive)
NADPH fluorescence slope [5]: 2.4e-05 (inactive)
slope [6]: 0.00605 (inactive)
inhibition [7]: -6.27% (inactive)
inhibition [8]: 0.733% (inactive)

CCN(CC)c1nc2cc(OC)ccc2cc1C#N
cell count [1]: 386
inhibition [1]: -7.8% (inactive)
inhibition of aggregation [2]: 8.6% (inactive)
nuclei count [2]: 101%
inhibition [3]: -50.8% (inactive)
nuclei count [3]: 114%
fluorescence slope [4]: -0.584 (inactive)
NADPH fluorescence slope [5]: -6.9e-06 (inactive)
slope [6]: 0.00563 (inactive)
inhibition [7]: 12.7% (inactive)
inhibition [8]: 41% (inactive)

COc1ccc(-c2nc(CS(=O)CC(=O)N3CCCC3)c(C)o2)cc1 (centres undefined)
cell count [1]: 465
inhibition [1]: 2.6% (inactive)
inhibition of aggregation [2]: 6.1% (inactive)
nuclei count [2]: 100%
inhibition [3]: -51.5% (inactive)
nuclei count [3]: 100%
fluorescence slope [4]: -0.482 (inactive)
NADPH fluorescence slope [5]: -3.2e-05 (inactive)
slope [6]: 0.006 (inactive)
inhibition [7]: 26% (inactive)
inhibition [8]: 5.74% (inactive)
